# Measurements as given in PubChem BioAssay (NCATS).
# Values without a mark were called inactive. Inconclusive results are not listed. Activity calls are given as the source filed them.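 Rule for the calls, unless noted: active = compounds whose dose series gives a full or clear partial fitted curve of increased nuclear translocation; inconclusive = weak partial curve or effect only at the top dose; inactive = no dose-dependent translocation response.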
# Legend:
# [1] = Stat Signaling Pathway (AID 446; active = well fitted curve in either direction with a large enough effect, not every such curve was filed as active;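 note: ME-180 cervical cancer cells given 40 pM IL-6 alongside compound; SIE-controlled beta-lactamase reporter measured as 460/530 nm FRET emission ratio; % is set by controls: 0 for no effect and ±100 for the full control effect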); conditions: ME-180 (cervical carcinoma) SIE beta-lactamase reporter, IL-6 stimulated, 5 h; at 17.2 µM (top of the series) unless noted
# How it was run: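 FRET read-out (405 nm excitation, 460/530 nm emission) of a beta-lactamase reporter under a STAT-inducible element in ME-180 cervical carcinoma cells. Cells with compound receive 40 pM IL-6 for 5 h. Values are normalised to AC90 stimulation and AC90 JAK-inhibitor controls.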
# [2] = target: Glucocorticoid receptor (Homo sapiens) (UniProt P04150); assay: GR-GFP Redistribution (AID 450); note: potency is the fitted concentration of half-maximal effect
# [3] = target: Glucocorticoid receptor (Homo sapiens) (UniProt P04150); assay: GR-EFC Redistribution (AID 451; calls by dose curve; note: potency is the fitted concentration of half-maximal effect); conditions: CHO-K1 GR-EFC translocation, beta-gal luminescence, 2 h
# How it was run: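 CHO-K1 cells stably expressing nuclear-localized β-gal enzyme acceptor and GR fused C-terminally to the enzyme donor fragment; ligand-driven nuclear translocation restores β-gal by complementation. Compounds titrated up to 46 uM final, 2 h at 37 °C; luminescence read.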
# [4] = target: Mitogen-activated protein kinase 10 (Mus musculus) (UniProt Q61831); assay: JNK3 AlphaScreen Assay (AID 530; active = well fitted curve in either direction with a large enough effect, not every such curve was filed as active;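 note: kinase came from lysate of stimulated human HepG2 cells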; note: potency is the fitted concentration of half-maximal effect;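 for activity change, negative = inhibition: signal reports phosphorylation of biotinylated GST-cJun 1-79 at Ser73 with 10 µM ATP; % is set by controls: 0 for no effect and ±100 for the full control effect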)
# How it was run: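 Biotinylated GST-cJun(1-79) served as substrate for JNK3 in HepG2 lysates stimulated with IL-1beta and TNF-alpha. ATP was 10 uM final, pH 7.6. Ser73 phosphorylation was quantified by AlphaScreen (680 nm excitation).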
# Chain of Glucocorticoid receptor (Homo sapiens) (P04150 whole entry, looked up, the tested form may be a part): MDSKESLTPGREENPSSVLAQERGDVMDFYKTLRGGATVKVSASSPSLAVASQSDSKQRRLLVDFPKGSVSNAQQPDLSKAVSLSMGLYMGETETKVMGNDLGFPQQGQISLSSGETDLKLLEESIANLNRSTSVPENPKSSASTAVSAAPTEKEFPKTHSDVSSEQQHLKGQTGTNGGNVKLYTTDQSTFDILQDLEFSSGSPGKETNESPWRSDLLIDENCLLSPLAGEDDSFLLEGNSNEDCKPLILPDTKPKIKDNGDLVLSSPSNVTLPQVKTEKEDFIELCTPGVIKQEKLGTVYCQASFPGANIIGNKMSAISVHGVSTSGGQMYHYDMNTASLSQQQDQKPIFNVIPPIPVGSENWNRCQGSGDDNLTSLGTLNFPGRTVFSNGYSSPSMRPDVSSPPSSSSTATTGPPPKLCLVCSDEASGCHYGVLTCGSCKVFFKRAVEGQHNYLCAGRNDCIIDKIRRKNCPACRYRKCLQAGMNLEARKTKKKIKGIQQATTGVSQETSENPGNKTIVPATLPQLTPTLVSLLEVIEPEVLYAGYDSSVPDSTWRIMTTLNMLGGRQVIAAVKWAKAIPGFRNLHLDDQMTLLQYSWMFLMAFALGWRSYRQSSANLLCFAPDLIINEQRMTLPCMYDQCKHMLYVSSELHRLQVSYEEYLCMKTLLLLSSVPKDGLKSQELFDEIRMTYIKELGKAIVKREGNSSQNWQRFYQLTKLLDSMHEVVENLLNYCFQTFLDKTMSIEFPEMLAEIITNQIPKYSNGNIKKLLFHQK
smiles,measurement,setting,value
O=C(CCN1CCCC1Cc1ccccc1)c1ccc2c(c1)OCCO2 (configuration not stated),"activity, negative = inhibition",[1],14.7%
same,Potency,[2],> 20.6 µM
COc1cccc(-c2nc(N3CCCCC3C)c3ccccc3n2)c1O (configuration not stated),"activity, negative = inhibition",[1],-21.7%
same,Potency,[2],> 20.6 µM
COc1ccc(C2C=C(c3ccc(C)cc3)Nc3ncnn32)cc1 (configuration not stated),"activity, negative = inhibition",[1],-14.5%
same,Potency,[2],> 20.6 µM
N#C[C@@H](Cc1ccc(O)c(O)c1)C(=O)N1CCc2ccccc21,"activity, negative = inhibition",[1],26% [at 38 µM]
same,Potency,[2],> 46 µM
same,Potency,[3],> 46 µM
Cc1coc2c(O)cc3c(c12)OC1(N2CCCCC2)C(=O)NCCCC31 (configuration not stated),"activity, negative = inhibition",[1],-21.8%
same,Potency,[2],> 20.6 µM
CN1Cc2c(N3CCOCC3)nc(SCc3ccccc3)c(C#N)c2CC1(C)C,"activity, negative = inhibition",[1],-1.83%
same,Potency,[2],> 20.6 µM
Clc1ccccc1CN(Cc1ccccc1)c1ncnc2nc[nH]c12,"activity, negative = inhibition",[1],-10.3%
same,Potency,[2],> 20.6 µM
CC1(C)CC(=O)C2=C(C1)Oc1nc3ccccc3cc1C2C(C#N)C#N (configuration not stated),"activity, negative = inhibition",[1],-93% (active)
same,Potency,[2],> 20.6 µM
COC(=O)c1[nH]c2cc(OC)ccc2c1NC(=O)CN1CCN(c2cccc(C)c2)C(C)C1 (configuration not stated),"activity, negative = inhibition",[1],-21.4%
same,Potency,[2],> 20.6 µM
Cc1cccc(C)c1OCC(=O)Nc1cccc(-c2nnc(-c3ccccc3)o2)c1,"activity, negative = inhibition",[1],-9.86%
same,Potency,[2],> 20.6 µM
Cc1cc(NCCNC2=CC(=O)CCC2)nc2ccccc12,"activity, negative = inhibition",[1],4.57%
same,Potency,[2],> 20.6 µM
Cc1cc(/C=c2/sc3nc4ccccc4n3c2=O)c(C)n1-c1ccccn1,"activity, negative = inhibition",[1],-5.6%
same,Potency,[2],> 20.6 µM
Fc1ccc2[nH]c3c(N4CCN(c5ccccc5)CC4)ncnc3c2c1,"activity, negative = inhibition",[1],-93.2% (active)
same,Potency,[2],> 20.6 µM
COC(=O)C1=C(C)NC(C)=C(C(=O)OCCN(C)Cc2ccccc2)[C@@H]1c1cccc([N+](=O)[O-])c1,"activity, negative = inhibition",[1],-11.8% [at 38 µM]
same,Potency,[2],> 46 µM
same,Potency,[3],> 46 µM
CCCOc1ccc(Cl)cc1CN1CCOCC1,"activity, negative = inhibition",[1],8.53%
same,Potency,[2],> 20.6 µM
COc1ccccc1N1C(=O)C2ON(c3ccccc3)C(c3ccc(N(C)C)cc3)C2C1=O (configuration not stated),"activity, negative = inhibition",[1],-10.2%
same,Potency,[2],> 20.6 µM
COC(=O)c1ccccc1NC=C1C(=O)OC2(CCCCC2)OC1=O,"activity, negative = inhibition",[1],2.6%
same,Potency,[2],> 20.6 µM
CC(C)OC(=O)c1c2nc3ccccc3nc2n2c1[nH]c(=O)c1ccccc12,"activity, negative = inhibition",[1],-17%
same,Potency,[2],> 20.6 µM
CC(NC(=O)CSc1nc2c(cc1C#N)CN(C)CC2)c1ccccc1 (configuration not stated),"activity, negative = inhibition",[1],-4.3%
same,Potency,[2],> 20.6 µM
N#CC1=C(SCc2ccccc2)NC2=C(C(=O)CCC2)C1c1ccc2c(c1)OCO2 (configuration not stated),"activity, negative = inhibition",[1],-5.66%
same,Potency,[2],> 20.6 µM
COc1ccc(OC)c(NC(=O)CSC2=C(C#N)C(c3ccco3)C3=C(CCCC3=O)N2)c1 (configuration not stated),"activity, negative = inhibition",[1],-3.42%
same,Potency,[2],> 20.6 µM
O=C(O)CCc1cc(I)c(Oc2ccc(O)c(I)c2)c(I)c1,"activity, negative = inhibition",[1],-5.45%
same,Potency,[2],> 20.6 µM
COc1cc(C2C(C#N)=C(N)Oc3cc(N)ccc32)cc(OC)c1OC (configuration not stated),"activity, negative = inhibition",[1],-20.2%
same,Potency,[2],> 20.6 µM
C=CCOc1nc(-c2ccncc2)nc2ccccc12,"activity, negative = inhibition",[1],12.7%
same,Potency,[2],> 20.6 µM
COCc1[nH]nc2c1C(c1sccc1C)C(C#N)=C(N)O2 (configuration not stated),"activity, negative = inhibition",[1],-24.3%
same,Potency,[2],> 20.6 µM
Cc1ccc2nc(C(F)(F)F)c(C#N)c(N)c2c1,"activity, negative = inhibition",[1],-100% (active)
same,Potency,[2],> 20.6 µM
N#CC1=C(SCC(=O)c2ccccc2)NC2=C(C(=O)CCC2)C1c1ccco1 (configuration not stated),"activity, negative = inhibition",[1],-23.9%
C[C@@H]1O[C@@H](OC[C@@H]2O[C@@H](Oc3c(-c4ccc(O)c(O)c4)oc4cc(O)cc(O)c4c3=O)[C@H](O)[C@H](O)[C@@H]2O)[C@H](O)[C@H](O)[C@@H]1O,Potency,[2],> 46 µM
same,Potency,[3],> 46 µM
same,Potency,[4],inactive
N#CC(C(=O)NC1CC1)c1nc2ccccc2nc1N1CCN(C/C=C/c2ccccc2)CC1 (configuration not stated),Potency,[2],> 20.6 µM
Cn1c(NCc2ccccc2)nc2c1c(=O)n(Cc1ccc(Br)cc1)c(=O)n2C,Potency,[2],> 20.6 µM
CC1=CC(=O)C2=C(C)CC[C@@H]3[C@H](OC(=O)[C@H]3C)[C@H]12,Potency,[2],> 46 µM
same,Potency,[3],> 46 µM
same,Potency,[4],inactive
CC(=O)Oc1cc(OC(C)=O)c2c(=O)cc(-c3ccc(OC(C)=O)c(OC(C)=O)c3)oc2c1,Potency,[2],> 46 µM
same,Potency,[3],> 46 µM
same,Potency,[4],10 µM (active)
c1ccc2c(c1)CCN(c1ncnc3c1[nH]c1ccccc13)C2,Potency,[2],> 20.6 µM
OCc1ccncc1.OCc1ccncc1.[Cl][Pt]([Cl])([Cl])[Cl],Potency,[2],> 46 µM
same,Potency,[3],> 9.22 µM
same,"activity change, negative = inhibition",[4],0.578% [at 11.4 µM]
CSc1nc(N)nc(SCC(=O)C23CC4CC(CC(C4)C2)C3)c1C#N,Potency,[2],> 20.6 µM
O=c1c(O)c(-c2ccccc2)oc2cc(O)cc(O)c12,Potency,[2],> 46 µM
same,Potency,[3],> 46 µM
same,Potency,[4],inactive
CC(=O)OC[C@@H]1O[C@@H](Oc2cc(OC(C)=O)c3c(=O)cc(-c4ccc(OC(C)=O)c(OC(C)=O)c4)oc3c2)[C@H](OC(C)=O)[C@H](OC(C)=O)[C@@H]1OC(C)=O,Potency,[2],> 46 µM
same,Potency,[3],> 46 µM
same,Potency,[4],inactive
COc1ccccc1C[C@@H](Cc1nc2ccccc2[nH]1)c1nc2ccccc2[nH]1,Potency,[2],> 46 µM
same,Potency,[3],> 46 µM
same,Potency,[4],inactive
COc1ccc(C(=O)[C@H]2[C@H]3[C@@H](C(=O)[C@@H]4OC[C@H]3O4)[C@H]3C=Cc4ccccc4N32)c(OC)c1,Potency,[2],> 46 µM
same,Potency,[3],> 46 µM
same,Potency,[4],inactive
CC(C)C1=CC2=CC[C@H]3[C@@](C)(CCC[C@]3(C)C(=O)O)[C@@H]2CC1,Potency,[2],> 46 µM
same,Potency,[3],> 46 µM
same,Potency,[4],inactive
C[C@@H]1C[C@@]2(C)Oc3ccccc3[C@H]3OC[C@]1(COC(=O)Nc1ccccc1)[C@@H](C)[C@@H]32,Potency,[2],> 46 µM
same,Potency,[3],> 46 µM
CC1(C)CCC(C)(C)c2cc(C(=O)Nc3ccc(C(=O)O)cc3)ccc21,Potency,[2],> 46 µM
same,Potency,[3],> 46 µM
COc1ccc(-c2oc3cc(OC)c(OC(C)=O)c(OC)c3c(=O)c2OC)cc1OC(C)=O,Potency,[2],> 46 µM
same,Potency,[3],> 46 µM
COc1cc([C@@H]2Oc3cc([C@H]4Oc5cc(O)cc(O)c5C(=O)[C@H]4O)ccc3O[C@H]2CO)ccc1O,Potency,[2],> 46 µM
same,Potency,[3],> 46 µM
same,Potency,[4],inactive
O[C@@H]1CC[C@H]2Cc3ccccc3N=C21,Potency,[2],> 46 µM
same,Potency,[3],> 46 µM
same,Potency,[4],inactive
C=C[C@@](C)(O)CC[C@H]1[C@]2(C)CCCC(C)(C)[C@H]2CC[C@]1(C)O,Potency,[2],> 46 µM
same,Potency,[3],> 46 µM
same,Potency,[4],inactive
COc1ccc2[nH]c3c(N4CCN(Cc5ccc6c(c5)OCO6)CC4)ncnc3c2c1,Potency,[2],> 20.6 µM
